Screening data: PubChem, several laboratories
NR1D1 modulator = modulators of Rev-erb alpha DNA binding, primary screen, biochemical, FITC-DNA, fluorescence polarization, uHTS | actives 0.79% (n = 370,000) | Rev-erbα–FITC-DNA binding, 90 min | activity, % at 10 µM | AID 1259318, 2017 | Nuclear receptor subfamily 1 group D member 1 (Homo sapiens), P20393;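 active means activity above about 14%, limit read from the data; passing the limit was not always enough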;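 further: 0% = DMSO wells with 35 nM protein and 100% = DMSO wells with 750 nM protein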
PKA-R1A act = activators of PKA-R1A holoenzyme, primary screen, biochemical, fluorescence polarization, Cy5-IP20, bovine R1A, mouse PKAc. AID 504707, 2011. actives 0.083% (n = 340,000). activation, % at 11.4 µM. cAMP-dependent protein kinase type I-alpha regulatory subunit (Bos taurus) + …. PKA-R1A dissociation; scaled: DMSO 0%, 113 µM cGMP 100%;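 active means percent activation above the mean of all tested compounds plus 3 SD, cut at about 19% in these data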;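 further: higher means more PKAc released from R1A so a rise in polarization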
PKA-R2B act = activators of PKA-R2B holoenzyme, primary screen, biochemical, fluorescence polarization, Cy5-IP20, human; PKA-R2B holoenzyme dissociation; R2B truncated from residue 108, S112A mutant; 0% DMSO only, 100% 113 µM cGMP; actives 0.079% (n = 340,000); AID 504700, 2011; activation, % at 11.4 µM;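 active means activation above a cutoff set at the mean over all compounds plus 3 SD, cut at about 18% in these data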;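 further: higher means more holoenzyme dissociation and a rise in polarization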
Target sequence (P31323 whole entry, looked up, other chains not shown, the tested form may be a part): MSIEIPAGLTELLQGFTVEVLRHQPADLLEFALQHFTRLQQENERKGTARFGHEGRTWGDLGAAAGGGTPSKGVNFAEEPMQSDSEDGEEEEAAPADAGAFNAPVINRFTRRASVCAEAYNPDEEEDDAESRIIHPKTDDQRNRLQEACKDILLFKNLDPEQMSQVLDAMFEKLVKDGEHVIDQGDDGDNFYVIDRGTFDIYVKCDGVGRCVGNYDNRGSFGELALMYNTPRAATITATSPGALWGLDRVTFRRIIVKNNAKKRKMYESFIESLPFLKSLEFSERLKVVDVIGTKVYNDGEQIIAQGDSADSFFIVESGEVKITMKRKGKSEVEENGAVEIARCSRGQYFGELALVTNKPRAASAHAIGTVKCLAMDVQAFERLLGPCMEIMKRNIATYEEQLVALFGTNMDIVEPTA
PG9 binder = binders of HIV-1 gp120 antibody PG9, primary screen, biochemical, TR-FRET. TR-FRET gp120-PG9 antibody binding. AID 624416, 2012. actives 0.43% (n = 360,000). inhibition, % at 6.7 µM; in the data active means inhibition above about 8.5%
Rev-erbA confirm = modulators of Rev-erb alpha DNA binding, confirmation, biochemical, FITC-DNA, fluorescence polarization, single point; shares compounds with NR1D1 modulator; 90 min; activation, % at 25 µM; actives 61% (n = 3,000);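 active means activation at or above a set limit, or at least 3 SD above the negative control mean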;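 further: 0% = 35 nM protein with DMSO and 100% = 750 nM protein high control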
RORg DNA counter = modulation of RORgamma DNA binding, dose response, counter-screen for Rev-erb alpha modulator project, biochemical, fluorescence polarization, FITC-DNA. actives 8% (n = 910). purified RORgamma protein-FITC-DNA binding. IC50, µM. shares compounds with NR1D1 modulator;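 active means Compounds whose fitted half-maximal concentration for disrupting protein-DNA binding is below 10 micromolar; the record names Rev-erb in its text, so the target is in doubt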
The depositor's hits bear a star; i = inactive; nt = no result given. This is a sample that favours compounds with a hit; in the whole collection about 1.2% have one here.

SMILES	NR1D1 modulator	PKA-R1A act	PKA-R2B act	PG9 binder	Rev-erbA confirm	others
C=C(C)[C@H]1CC=C(C(=O)O)CC1	0	nt	nt	nt	nt
COc1cccc(C(=O)n2ccc3ccc(-c4ccc5ccn(Cc6ccccc6)c5c4)cc32)c1	24*	nt	nt	nt	52*	RORg DNA counter=6.8*
COC(=O)c1cc(C(C)c2c[nH]c3ccccc23)n2ccccc12 (stereo not given)	15	nt	nt	nt	nt
COc1ccc(CNC(=O)C(C#N)c2nc3ccccc3nc2N2CCCC2)cc1 (stereo not given)	42*	-5	4	0	23*
Nc1ccc2nc3c(=O)n(CCc4ccccc4)c(=O)[nH]c3nc2c1	72*	nt	nt	-6	64*	RORg DNA counter=i
COc1ccc2nc(-c3ccccc3)cc(C(=O)OCC(=O)NC3CC3)c2c1	18*	-2	-7	0	2
CC1CC(C)CN(c2oc(-c3ccccc3Cl)nc2C#N)C1 (stereo not given)	18*	9	7	-1	-14
CN1C(=O)c2cccc(NCCCN3C(=O)c4ccccc4C3=O)c2C1=O	46*	-17	-11	-1	19*
O=C(Nc1c(C(=O)Nc2cccc(F)c2)oc2ccccc12)c1ccc2c(c1)OCO2	51*	-6	-7	0	17
CC(=O)N1CCc2c1cccc2S(=O)(=O)NC(CC(C)C)C(=O)Nc1ccc(F)cc1Cl (stereo not given)	4	nt	nt	nt	nt
CCOC(=O)c1sc(NC(=S)NC(=O)c2ccccc2)nc1C	20*	-6	-12	0	0
COC(=O)c1sccc1NC(=O)C1CC1	5	7	13	0	nt
CN(C)S(=O)(=O)c1ccc(Cl)c(NC(=O)CSc2nc3c(cc2C#N)C(=O)CCC3)c1	-1	-4	-12	-2	nt
COc1ccc(-c2ccc(-c3noc(-c4ccccc4F)n3)c(OC)n2)cc1	38*	-4	0	-2	39*	RORg DNA counter=>40
CCn1c(Cc2cccs2)nnc1SCC(=O)c1ccc(Cl)cc1	6	nt	nt	nt	nt
Clc1ccc(OCc2nn3c(-c4ccccc4)nnc3s2)c(Cl)c1	26*	-10	-11	1	35*
Cc1cc(C)c2cc(C#N)c(SCC(=O)Nc3ccc4c(c3)OCO4)nc2c1	62*	1	2	4	196*	RORg DNA counter=>40
Cc1cc2cc(C)c(NCCNC(=O)c3ccccc3)nc2cc1C	9	-11	4	-1	nt
O=C(Nc1cccc(C(F)(F)F)c1)OC1CCC12CCC(c1ccccc1)CC2 (stereo not given)	-1	nt	nt	nt	nt
O=C(CSc1nnc(COc2ccccc2)n1-c1ccccc1)Nc1ccc2c(c1)OCO2	-3	nt	nt	nt	nt
COc1ccc(C2C(C#N)=C(C)NC3=C2C(=O)c2ccccc23)cc1 (stereo not given)	81*	-1	-4	-1	54*	RORg DNA counter=>40
COc1ccc(NC(=O)Cn2c(=O)oc3cc(Cl)ccc32)c(OC)c1	-3	0	4	-2	nt
COCCCNC(=O)C[C@H]1C[C@@]2(C(=O)OC)C(=C[C@H](COCc3ccccc3)O[C@@H]2C)N(CCc2ccc(OC)c(OC)c2)C1=O	-7	nt	nt	nt	nt
CC(=O)NS(=O)(=O)c1ccc(Nc2ccc([N+](=O)[O-])c3nonc23)cc1	26*	-3	4	-5	21*
S=c1nc(SCc2ccccc2)[nH]c2ccccc12	29*	-1	-1	7	10
SMILES	NR1D1 modulator	PKA-R1A act	PKA-R2B act	PG9 binder	Rev-erbA confirm	others
Cn1cc(C2N3CC4(C)CN2CC(C)(C3)C4=O)c2ccccc21 (stereo not given)	17*	6	-12	-1	18*
CCNC(=O)N(C)[C@H]1C[C@H]2c3[nH]c4cccc(-c5cccc(F)c5)c4c3CCN2C(=O)[C@H]1[C@H](C)O	0	nt	nt	nt	nt
COc1ccc(NC(=O)c2cnc(SCC(=O)NCCc3ccccc3)n(C)c2=O)cc1	4	2	1	2	nt
N#Cc1ccc(-c2ccc(F)cc2)nc1SCC(=O)Nc1sc2c(c1C#N)CCC2	32*	0	2	0	21*
CCCNC(=O)c1ccc(N2CCC3(CC2)CC(c2ccccc2)=NO3)c(NC(=O)c2cccc(OC)c2)c1	20*	0	1	0	1
O=C(O)c1ccc(C#Cc2cccc(F)c2)cn1	0	nt	nt	nt	nt
COc1cccc(C(=O)n2ccc3ccc(-c4ccc5ccn(Cc6ccc(C#N)cc6)c5c4)cc32)c1	48*	nt	nt	nt	9
COc1ccc(NC(=O)/C(C#N)=C\c2cc(C)n(-c3ccc(Oc4ccc([N+](=O)[O-])cn4)cc3)c2C)cc1	-5	-4	-5	1	nt
COc1cccc(O[C@H]2C=C[C@@H](c3ccccc3)O[C@@H]2CO)c1	-2	nt	nt	nt	nt
CC(=O)c1cccc(NC(=O)CCc2nnc3ccc(N4CCN(C)CC4)nn23)c1	-3	7	-8	1	nt
CC1(C)OC(=O)C(OCC2CC2)=C1c1ccc(S(C)(=O)=O)cc1	-4	nt	nt	nt	nt
CCOC(=O)c1c(NC(=O)CSc2nc3ccccc3c(=O)n2-c2ccc(F)cc2)sc(C(C)=O)c1C	114*	3	0	0	30*
COc1ccc(NC(=O)/C(C#N)=C\c2ccc(N3CCOCC3)o2)cc1	65*	-7	5	-20	41*	RORg DNA counter=i
O=C1/C(=C/c2ccc(O)c([N+](=O)[O-])c2)SC(=S)N1Cc1ccccc1	30*	-14	-13	-3	11
Cc1c(/C(O)=C2/C(=O)C(=O)N(CCN3CCOCC3)C2c2cccs2)cnn1-c1ccccc1 (stereo not given)	21*	13	1	5	26*
CC(NCc1ccco1)C(=O)N1CCCN(C)CC1 (stereo not given)	-6	nt	nt	nt	nt
O=C1[C@H](CCC(O)c2ccc(F)cc2)[C@@H](c2ccc(O)cc2)N1c1ccc(F)cc1 (stereo not given in full)	0	nt	nt	nt	nt
O=c1[nH]cnc2c1sc1nc(C(F)F)cc(-c3ccccc3)c12	32*	5	-3	5	28*
Cc1cc(Nc2ccc(Cl)cc2)nc(-c2ccccc2O)n1	29*	6	8	-2	-2
CCC[C@H]1[C@@H](NC(=O)/C=C/c2ccccc2)CC[C@@]23CCCN2C(=O)CCC[C@@H]13	-3	nt	nt	nt	nt
COc1ccc(-c2cc3c(=O)n(CC(=O)NCc4ccc(C)cc4)ncn3n2)cc1	16	-1	-8	-1	nt
